Measurements published in PubChem BioAssay (NCI).
The panel holds about 79,000 compounds, 15% with a hit somewhere; the sample as a whole holds those more often. Values without a mark were called inactive. Active and inactive are the calls of the source. Cut-off read from the data, not from the text of the source: active = growth inhibition above about 70%; inactive = the rest.

Assays:
[1] = NCI Yeast Anticancer Drug Screen. Data for the rad50 strain (AID 155);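 note: 0% = growth of vehicle-only cultures of the same strain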; settings: S. cerevisiae rad50 strain growth inhibition, hits give high values
Summary of the method: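 DNA repair mutant yeast, compound exposure, growth read-out; inhibition is taken relative to vehicle.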

[2] = NCI Yeast Anticancer Drug Screen. Data for the mec2-1 strain (AID 157); settings: S. cerevisiae mec2-1 strain, hits give high values
Summary of the method: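 Compounds were applied to mec2-1 yeast cells. Their growth was then compared with that of vehicle-treated cultures to give growth inhibition.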

[3] = NCI Yeast Anticancer Drug Screen. Data for the sgs1 mgt1 strain (AID 161);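 note: 0% = growth of cultures given vehicle only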; settings: S. cerevisiae sgs1 mgt1 strain, hits give high values
Summary of the method: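 Yeast cells carrying a defined DNA-repair defect were exposed to test compounds. Growth inhibition was measured relative to vehicle-treated controls.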

[4] = NCI Yeast Anticancer Drug Screen. Data for the cln2 rad14 strain (AID 165);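 note: 0% = growth equal to vehicle treated cultures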; settings: S. cerevisiae cln2 rad14 strain, hits give high values
Summary of the method: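 Strain: cln2 rad14 yeast, altered in cell cycle control and DNA damage repair. Read-out: growth inhibition vs vehicle.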

[5] = NCI Yeast Anticancer Drug Screen. Data for the bub3 strain (AID 167); settings: S. cerevisiae bub3 mutant strain, hits give high values
Summary of the method: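 In this screen, a yeast mutant lacking normal mitotic checkpoint function is challenged with compound. Relative growth versus vehicle gives the inhibition value.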

[6] = NCI Yeast Anticancer Drug Screen. Data for the mlh1 rad18 strain (AID 175); settings: S. cerevisiae mlh1 rad18 strain growth inhibition, hits give high values
Summary of the method: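 A repair-deficient yeast strain is exposed to test compound, and growth is scored relative to vehicle-treated controls.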

[7] = at 5.0 µM (retest, dose inferred, filed as 0.5)
[8] = at 50.0 µM (retest, dose inferred, filed as 5.0)

| SMILES | growth inhibition [1, 7] [%] | growth inhibition [1, 8] | growth inhibition ([1]; at 50.0 µM) | growth inhibition [2, 7] [%] | growth inhibition [2, 8] | growth inhibition ([2]; at 50.0 µM) | growth inhibition [3, 7] [%] | growth inhibition [3, 8] | growth inhibition ([3]; at 50.0 µM) | growth inhibition [4, 7] [%] | growth inhibition [4, 8] | growth inhibition ([4]; at 50.0 µM) | growth inhibition [5, 7] | growth inhibition [5, 8] | growth inhibition ([5]; at 50.0 µM) | growth inhibition [6, 7] | growth inhibition [6, 8] | growth inhibition ([6]; at 50.0 µM) |
| --- | --- | --- | --- | --- | --- | --- | --- | --- | --- | --- | --- | --- | --- | --- | --- | --- | --- | --- |
| CCn1cnc2[nH]cc(C#N)c2c1=O | -150 | 13% | 7.7% | -50 | -40% | -15.1% | -64 | -33% | 5.6% | -54 | -46% | 34.2% | -67% | -59% | -19.2% | -123% | -86% | 36.7% |
| COc1ccc(CSC(=S)Nc2ccc(Cl)c([N+](=O)[O-])c2)cc1 | 48 | 92% (active) | 88.5% (active) | 50 | 95% (active) | 77.1% (active) | 56 | 99% (active) | 88.4% (active) | 43 | 97% (active) | 9% | 77% (active) | 99% (active) | 21.5% | 79% (active) | 98% (active) | 94.1% (active) |
| C[Si](C)(C)CC(c1ccccc1)C(O)c1ccccc1 (configuration not stated) | -7 | 96% (active) | 98.5% (active) | -4 | 98% (active) | 97.8% (active) | -3 | 98% (active) | 98% (active) | 0 | 97% (active) | 93.9% (active) | 0% | 98% (active) | 98.7% (active) | 1% | 98% (active) | 98.8% (active) |
| COc1ccc(C(c2cc3c(cc2O)OCO3)N2CCOCC2)c(OC)c1OC (configuration not stated) | 4 | 96% (active) | 95.5% (active) | 4 | 97% (active) | 99.6% (active) | 0 | 74% (active) | 62.9% | -6 | 63% | 24.4% | 0% | 87% (active) | 98.7% (active) | 2% | 63% | 83% (active) |
| CCC(c1ccccc1)N1C(=O)c2ccccc2S1(=O)=O (configuration not stated) | -3 | -3% | 33.4% | -2 | 22% | 14.3% | -1 | -2% | 25.3% | -6 | -3% | -19.6% | 23% | 50% | 92.2% (active) | -3% | -2% | 32.5% |
| O/N=C\c1ccc(-c2ccccc2)cc1 | -17 | 87% (active) | 74% (active) | -13 | 64% | 47.6% | -8 | 88% (active) | 87% (active) | 17 | 67% | 51.1% | 2% | 83% (active) | 77.7% (active) | 6% | 91% (active) | 49.6% |
| CCOC(=O)C(=C=C=C(c1ccccc1)c1ccccc1)C(=O)OCC | -3 | 6% | 33.9% | -2 | 17% | 23.5% | -3 | 40% | 78.2% (active) | 0 | 1% | 50.1% | -4% | 6% | 31% | -4% | 6% | 50.5% |
| CCOP(=O)(OCC)C(=C1C=C(C(C)(C)C)C(=O)C(C(C)(C)C)=C1)P(=O)(OCC)OCC | 2 | 97% (active) | 98.2% (active) | -15 | 99% (active) | 96.8% (active) | 0 | 89% (active) | 98.8% (active) | -4 | 99% (active) | 97.2% (active) | 5% | 99% (active) | 97.2% (active) | -12% | 98% (active) | 96.8% (active) |
| O=C(CSc1nccc(=O)[nH]1)c1ccccc1 | 2 | 24% | 89.4% (active) | 1 | 38% | 81.7% (active) | 5 | 7% | 60.1% | -5 | 4% | 32.4% | -2% | 40% | 86% (active) | 4% | 52% | 40.8% |
